Drawing on PubChem BioAssay (NCI), this text covers growth inhibition for 19 compounds.

SMILES strings stand for the structures. Compounds without any hit were thinned out: in the full panel of roughly 79,000, 15% have a hit. Values without a mark were called inactive. The source made the active and inactive calls. Rule as the data show it: active = growth inhibition above about 70%; inactive = the rest.

This assay in a line: NCI Yeast Anticancer Drug Screen. Data for the mec2-1 strain (AID 157). As to conditions: S. cerevisiae mec2-1 strain, at 50.0 µM, stronger effect = higher value. The method, boiled down: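 Each compound was tested on mec2-1 yeast, a strain altered in DNA damage repair or cell cycle control. Growth inhibition is reported relative to vehicle.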
Consider `NC(=O)/C=C/c1ccc([As]=O)cc1` (centres undefined), for which the growth inhibition is 98.7% (active).

Turning to `O=[N+]([O-])c1cccc(SC(Cl)(Cl)Cl)c1`, the growth inhibition was 99.5% (active).

On to `COc1cc(/C=C(/C)[N+](=O)[O-])ccc1O`, for which the growth inhibition is 99.6% (active).

Consider `CCC[CH2][Sn]1([CH2]CCC)[O]CC(CN2CCOCC2)[O]1` (centres undefined), for which the growth inhibition is 91% (active).

Turning to `O=C1CN2CCCCC2CN1` (centres undefined), the growth inhibition was 7.9%.

Consider `CCC[CH2][Sn]([CH2]CCC)([O]C(=O)CCC(C)=O)[O]C(=O)CCC(C)=O`, for which the growth inhibition is 91.7% (active).

As to `C[CH2][Sn]([F])([CH2]C)[CH2]C`, the growth inhibition was 89.7% (active).

As to `CN(C)CCBr`, the growth inhibition is 88.1% (active).

Take `O=[N+]([O-])c1ccc2c3c(cccc13)CC2`: the growth inhibition was 9.15%.

`CC1=CC2CC(C)=C(CC[C@]3(C)CC[C@H]([C@@H](C)C(=O)O)OO3)C(C)(C)C2CC1` (some centres undefined): the growth inhibition is 93.8% (active).

Consider `ClC(CN1CCCCC1)C(Cl)c1ccccc1` (centres undefined), for which the growth inhibition was 4.8%.

With `CCOC(=O)c1ccc(N=Cc2ccc(N(CCCl)CCCl)cc2C)cc1`, the growth inhibition was 16.4%.

Take `CN=C(N)N/N=C(\C)c1ccc2sc3ccc(/C(C)=N/NC(N)=NC)cc3c2c1`: the growth inhibition is 24.5%.

For the compound `c1cc2n[pH]nc2cn1` (centres undefined), the growth inhibition is 11.2%.

Take `O=[N+]([O-])c1ccc(Br)c([N+](=O)[O-])c1`: the growth inhibition was 99.4% (active).

As to `O=C(CBr)NC1CCCCC1`, the growth inhibition was 90.6% (active).

On to `CC(C)C12C=C3CCC4C(C)(C(=O)O)CCCC4(C)C3(CC1)OO2` (centres undefined), for which the growth inhibition was 95% (active).

Regarding `IC(I)=C(I)I`, the growth inhibition was 92.2% (active).

`Clc1ccc2c(c1)C(c1ccccc1Cl)=NCC(SCCN1CCOCC1)=N2`: the growth inhibition is 93.6% (active).
